# A selection: hits, their analogues and other compounds. The true share with any hit is near 6.5%.
# HCMV inh = human cytomegalovirus inhibition; HFF cells, HCMV-luciferase reporter, 72 h; hits give low values; activity change, negative = inhibition, % at 57.5 µM; hit rate 4.5% among 410,000; AID 1259415; in the data active = activity change below about -60%; inconclusive = no clear call, values can overlap the other calls; inactive = above about -39%
#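 Compounds were evaluated in HFFs infected with an HCMV luciferase reporter virus (MOI 1 PFU/cell). Luciferase in lysates collected 72 h post infection served as the replication measure.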
# Lassa entry inh = Lassa virus entry inhibition; Lassa virus pseudotype entry inhibition, cell reporter; Potency, µM (titrated, usually from 37.9 µM), for inactives: top-dose activity change, negative = inhibition, actives largely listed as inhibitors; hit rate 1.2% among 300,000; AID 540256; calls by dose curve; tested in HEK293 cells; also: potency is read from the fitted curve at half-maximal effect; nearly all actives have a fitted effect of over 50% in size
# VACV Venus inh = vaccinia inhibition (Venus reporter) | Vaccinia virus Venus reporter expression, fluorescence | Potency, µM (top dose mostly 36.5 µM), inactives show top-dose activity change, negative = inhibition, most hits filed as inhibitors | hit rate 0.46% among 330,000 | AID 720580; calls by dose curve; tested in A549 cells; also: potency is read from the fitted curve at half-maximal effect; nearly all actives have a fitted effect of over 30% in size
# FMDV inh = blocks foot and mouth disease virus. FMDV antiviral cell-based qHTS. Potency, µM (top dose mostly 57.9 µM), without a hit: at the top dose activity change, negative = inhibition, most hits filed as inhibitors. hit rate 1.2% among 410,000; calls by dose curve; tested in HEK293T cells; also: read-out not given here; potency is read from the fitted curve at half-maximal effect; nearly all actives have a fitted effect of over 45% in size
# MARV entry inh = inhibitors of Marburg virus binding or cell entry | Marburg virus pseudotyped entry inhibition, cell reporter | Potency, µM (titrated, usually from 37.8 µM), without a hit: at the top dose activity change, negative = inhibition, most hits filed as inhibitors | hit rate 1.8% among 300,000 | AID 540276; calls by dose curve; tested in HEK293 cells; also: potency is read from the fitted curve at half-maximal effect
# Vaccinia mCherry = vaccinia inhibition (mCherry reporter) | Vaccinia virus mCherry reporter infection, fluorescence | Potency, µM (top dose mostly 36.5 µM), without a hit: at the highest dose activity change, negative = inhibition, actives largely listed as inhibitors | hit rate 0.63% among 310,000; calls by dose curve; tested in A549 cells; also: potency is read from the fitted curve at half-maximal effect; nearly all actives have a fitted effect of over 35% in size
# The depositor's hits bear a star; i = inactive; u = inconclusive; x = no result given; + = active, no number; ! = not active in a repeat; [ ] = another dose, or the depositor's remark. % is scaled to controls: 0 for no effect and ±100 for the full control effect.
SMILES,HCMV inh,Lassa entry inh,VACV Venus inh,FMDV inh,MARV entry inh,Vaccinia mCherry
Cc1cc2nc(-c3ccc(OCc4ccc(F)cc4)cc3)cc(C(F)(F)F)n2n1,12.2,5.5%[46.1 µM],-7.5%,-9.4%,-8.2%[46.1 µM],-0.2%
COc1ccccc1C(=O)NNC(=O)CCCN1C(=O)/C(=C/c2cccs2)SC1=S,-68.4*,1.3%,-17.7%,0.0%,7.2%,-20.6%
Nc1c(C(=O)N2CCOCC2)sc2nc3c(cc12)CCCC3,u,u,-11.4%,11.2µM*,u,17.7%
CS(=O)(=O)N1CC(=O)N2[C@@H](CO)[C@H](c3ccc(Br)cc3)[C@@H]2C1,8.5,x,x,x,x,x
CCCn1c(SCC(=O)Nc2ccc(C(=O)Nc3ccccc3OC)cc2)n[nH]c1=O,-15.3,-7.6%,-14.6%,31.6µM*,7.2%[46.1 µM],-8.8%
NC(=S)N/N=C/c1cc([N+](=O)[O-])ccc1Cl,9.7,x,2.24µM*,-22.4%,x,u
CC(=O)N1CCN(CC(=O)Nc2ccccc2Sc2ccc(Cl)cc2)CC1,-70.7*,5.01µM*,-21.7%,u,-13.7%,-28.1%
O=C(O)CN1C(=O)COc2ccc(S(=O)(=O)N3CCCCCC3)cc21,-60.5*,x,x,-14.7%,x,x
O=S(=O)(/C(=C\c1ccc(C(F)(F)F)cc1)c1nc2ccccc2[nH]1)c1ccccc1,x,3.55µM*,u,11.2µM*,3.98µM*,u
COc1ccc(NC(=O)Cn2nnc(-c3ccccc3NS(=O)(=O)c3ccccc3)n2)cc1,x,u,-27.8%,u,8.91µM*,u
COc1ccc(-c2cn(CCC(=O)O)c(=O)cn2)cc1,-13.0,x,x,x,x,x
C=CCNc1nc(-c2c(C)nc3sccn23)cs1,28.7,-28.1%,x,-20.2%,-28.0%,x
O=C(Nc1ccc2nc(-c3cccnc3)[nH]c2c1)c1ccco1,-67.0*,-5.5%,14.9%,-13.8%,-17.4%,25.1%
COC(=O)CSc1nnc(CNc2nc(-c3ccccc3)cs2)n1C,-0.8,2.0%,-6.2%,-18.3%,u,-8.8%
CC1CC1c1ccc(/C=C(\C#N)C(=O)Nc2ccc(Cl)cc2Cl)o1 (stereo unspecified),-64.1*,-6.0%,2.7%,17.6%,u,-19.9%
Cc1c(C(=O)NCC2(N3CCOCC3)CCCCC2)cnn1-c1nccc(-c2ccccc2F)n1,x,x,-2.7%,-16.1%,x,-18.6%
Cn1c(=O)n(C)c2cc(NS(=O)(=O)c3ccc4c(c3)CCCC4)ccc21,-107.1*,-4.8%,x,u,u,x
COc1ccccc1C(=O)Nc1ccc(S(=O)(=O)NC2=NCCCCC2)cc1,-60.3*,-24.5%[46.1 µM],-11.5%,7.0%,-19.1%[46.1 µM],i
O=c1ccc2cc(S(=O)(=O)NCc3ccc(Cl)cc3)ccc2[nH]1,7.5,20.6%[46.1 µM],-4.0%,-6.7%,x,-2.1%
CCN(CC)S(=O)(=O)c1cccc(C(=O)Nc2ccc(S(=O)(=O)NC3=NCCCCC3)cc2)c1,-62.1*,-9.6%[46.1 µM],-23.6%,u,-27.5%,-13.0%
CN(C)CCN(Cc1ccc(Cl)cc1)c1ccccn1,-61.5*,u,-13.9%,-0.2%,u,-0.4%
Cc1cccc(C(=O)NC(=S)NNC(=O)Cc2ccccc2)c1,-83.5*,16.5%,-7.0%,-25.7%,1.0%,-25.8%
O=C1CSC(c2cn(-c3ccccc3)nc2-c2cc3ccccc3oc2=O)N1Cc1ccccc1 (stereo unspecified),-24.6,11.2µM*,u,-17.8%,u,-6.0%[1.46 µM]
Cc1ccc(C(=O)c2cn(CC(=O)NCc3ccccc3Cl)c3nc(C)ccc3c2=O)cc1,-6.7,11.5%[46.1 µM],0.2%,-13.8%,x,0.2%
Cc1cnc(C)c(-c2ccc(F)c3c2OC(CNC(=O)Cc2c(C)[nH]c4ccccc24)C3)n1 (stereo unspecified),x,x,-1.8%,-9.0%,x,-13.4%
SMILES,HCMV inh,Lassa entry inh,VACV Venus inh,FMDV inh,MARV entry inh,Vaccinia mCherry
CCCN(CCC)c1nc(-c2ccccn2)nc2ccccc12,-100.0*,u,u,u,u,4.47µM*
O=c1[nH]c(=O)n([C@H]2C[C@H](O)[C@@H](CO)O2)cc1C(F)(F)F,-1.2,u,u,-21.5%,u,u
CN(C)CCCNC(=S)N(Cc1cccs1)Cc1cc2cc3c(cc2[nH]c1=O)OCCO3,-4.3,u,0.0%,-15.7%,23.1µM*,-5.8%
O=S(=O)(c1ccccc1)N1CCN=C1SCc1c(F)cccc1Cl,-80.0*,u,-13.9%,-20.3%,-26.4%,-10.4%
COc1cccc(COC(=O)c2nn(-c3ccccc3)nc2N)c1,-25.0,u,-19.2%,25.1µM*!,u,-1.9%
c1ccc(-c2nc(N3CCOCC3)c3ccccc3n2)nc1,u,u,u,-19.8%,u,u
Cc1cccc(-c2ocnc2C(=O)Nc2ccccc2NC(=O)c2ccccn2)c1,-97.7*,u,-4.3%,-0.5%,u,-27.6%
CCOc1ccc(NC(=O)Cc2coc3ccc(C)cc23)cc1,-7.7,u,-13.3%,-12.6%,-12.4%[46.1 µM],-21.7%
Cc1ccc2c(CNCc3ccc(C)o3)c(C(=O)O)n(Cc3ccccc3C)c2c1,21.0,12.6%[46.1 µM],-10.0%,-2.7%,x,-3.2%
CC(NC(=O)Cc1ccc(NC(=O)N2CCSc3ncccc32)cc1)c1ccccc1 (stereo unspecified),0.0,-6.8%[46.1 µM],-7.6%,-25.1%,x,-12.5%
O=C(CCc1ccccc1)NNC(=O)CCc1ccccc1,6.0,x,x,18.5%,x,x
C1CCC(N=C(NC23CC4CC(CC(C4)C2)C3)N2CCOCC2)CC1,x,-33.2%,x,-23.5%,10µM*,x
CC(N)C(=O)c1ccco1 (stereo unspecified),-68.4*,-0.1%,-26.1%,-18.0%,26.5%,x
Cc1nnsc1C(=O)NC1CCCc2c1cnn2-c1ccccc1F (stereo unspecified),-87.4*,0.501µM*,-15.4%,u,u,-2.7%
Cc1nc(C)c(C(=O)NCc2ccc(Cl)cc2)o1,-38.3,0.8%,-9.9%,u,2.6%,-16.7%
Cc1cccc2cc(C#N)c(NCCCNS(=O)(=O)c3ccc(Cl)cc3)nc12,-67.2*,x,x,u,x,x
O=C(c1ccccc1)N1CCN(CCc2ccccn2)CC1,-17.0,13.2%,-2.7%,-4.2%,-12.1%[46.1 µM],u
COC(=O)N/N=C\c1c(C)nn(-c2ccccc2)c1Cl,1.6,-14.9%,-15.2%,48.4%,-19.7%,i
CCCN1CCC(=O)N(CCC#N)CC1,x,x,-14.3%,x,x,i
ClCCN(CCCl)/C(=C\c1ccccc1)c1ccnc2ccccc12,x,x,-5.0%,x,x,i
Nc1nc(Nc2ccccc2)sc1C(=O)c1ccccc1,-88.3*,u,28.2µM*,53.1%,-16.2%[46.1 µM],u
COc1cc([N+](=O)[O-])cc(/C=N/NC(=O)C(O)(c2ccccc2)c2ccccc2)c1O,8.1,u,-11.9%,-6.5%,u,-16.4%
CCOC(=O)CSC1=C(C#N)C(c2ccc(C)o2)CC(=O)N1 (stereo unspecified),-84.4*,x,u,-28.6%,x,-20.5%
NN(CCO)C(=S)Nc1ccc(Cl)cc1,72.9,-0.2%[46.1 µM],u,-6.7%,25.3%[46.1 µM],10µM*
Cc1ccc(NS(=O)(=O)c2ccc(C(=O)NC3CCN(Cc4ccccc4)CC3)cc2)cc1,-92.1*,11.2µM*,u,u,u,u
O=C(Nc1cccc(F)c1)N1CCCC2(CCN(C(=O)c3csnn3)CC2)C1,x,x,x,-8.0%,x,x
CCN(CC)C(=O)CSc1nc2c(sc(=S)n2-c2ccccc2)c(=O)n1-c1ccc(OC)cc1OC,-68.7*,x,x,-5.1%,x,x
